Test results taken from PubChem BioAssay (EPA / NIEHS).
Results filed as inconclusive are left out. Active and inactive are the calls of the source. The calls were made as follows, unless noted: active = hit-call score of the fitted dose curve at least 0.9, where 1 is the maximum; inactive = score below 0.9.

Legend:
[1] = read-out: Monokine induced gamma interferon (MIG), CXCL9 (gene 4283); experiment: BSK_3C_MIG: BioMAP Diversity Plus: 3C Assay for Monokine induced gamma interferon (MIG) Biomarker Activity (AID 2283021); conditions: primary human endothelial cells (HUVEC); actives raise or lower the signal
Outline: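 Read-out is ELISA detection of MIG on human umbilical vein endothelial cells, taken 24 h after dosing. Gain or loss of signal was scored relative to DMSO controls using bidirectional curve fitting.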

[2] = target: human Vitamin D Receptor (VDR), VDR (gene 7421) (UniProt P11473); experiment: ATG_VDR_TRANS: Attagene TRANS-FACTORIAL HepG2 Assay for human Vitamin D Receptor (VDR) (AID 2283022; active = hit-call score of the fitted dose curve at least 0.9, where 1 is the maximum)
Outline: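 Transactivation by an exogenous VDR-Gal4 chimera in transiently transfected HepG2 cells was measured as reporter transcript level 24 hours after chemical treatment. RT-PCR products were analysed by capillary electrophoresis and fitted in the positive direction relative to DMSO.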

[3] = read-out: Matrix Metallopeptidase 1 (MMP1), MMP1 (gene 4312); experiment: BSK_BE3C_MMP1: BioMAP Diversity Plus: BE3C Assay for Matrix Metallopeptidase 1 (MMP1) Biomarker Activity (AID 2283024); conditions: primary human bronchial epithelial cells; actives raise or lower the signal
Outline: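 Human bronchial epithelial cells (BE3C system) exposed to compound for 24 h; MMP1 then quantified by ELISA. Activity was fitted in both directions relative to DMSO.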

[4] = BSK_3C_Vis: BioMAP Diversity Plus: 3C Assay for Morphology Visualization (AID 2283025); conditions: primary human endothelial cells (HUVEC);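 also: fitted both ways so gain or loss versus DMSO counts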;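 as to AC50: light microscopy image of cell morphology used as background control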
Outline: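 Chemicals were added to primary human umbilical vein endothelium, cells were incubated 24 h, and morphology was then visualized by light microscopy. Gain or loss of signal was fitted bidirectionally relative to DMSO.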

[5] = read-out: Pselectin, SELP (gene 6403); experiment: BSK_4H_Pselectin: BioMAP Diversity Plus: 4H Assay for Pselectin Biomarker Activity (AID 2283026); conditions: primary human endothelial cells (HUVEC); actives raise or lower the signal
Outline: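 ELISA read-out of P-selectin on human umbilical vein endothelium after 24 h of dosing. Values derive from bidirectional fitting relative to DMSO. Parallel SRB protein staining flagged overt cytotoxicity.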

[6] = BSK_4H_SRB: Viability Assessment in the BioMAP Diversity Plus: 4H Assay (AID 2283027); conditions: primary human endothelial cells (HUVEC);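 also: cells exposed to compound for 24 h before staining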;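 as to AC50: curves fitted both ways versus DMSO so AC50 may be loss or gain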
Outline: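 Human umbilical vein endothelial cells were dosed with chemical and, after 24 h, fixed with 10% TCA, stained with 0.1% sulforhodamine B, and read at 560 nm to give total protein as a cytotoxicity measure. Bidirectional fitting relative to DMSO control.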

[7] = BSK_BE3C_SRB: Viability Assessment in the BioMAP Diversity Plus: BE3C Assay (AID 2283028); conditions: primary human bronchial epithelial cells
Outline: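 Cytotoxicity read-out: SRB (0.1%) staining of TCA-fixed (10%) human lung bronchial epithelial cells, absorbance 560 nm, 24 h post-dosing. Curves fitted both directions relative to DMSO.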

[8] = read-out: Thrombomodulin, THBD (gene 7056); experiment: BSK_3C_Thrombomodulin: BioMAP Diversity Plus: 3C Assay for Thrombomodulin Biomarker Activity (AID 2283029); conditions: primary human endothelial cells (HUVEC); actives raise or lower the signal
Outline: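 Read-out is ELISA of thrombomodulin on human umbilical vein endothelium 24 h after chemical dosing. Gain or loss of signal is scored relative to DMSO. Overt cytotoxicity is checked in parallel cultures by sulforhodamine B staining.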

[9] = read-out: Urokinase-type plasminogen activator receptor (uPAR), PLAUR (gene 5329); experiment: BSK_4H_uPAR: BioMAP Diversity Plus: 4H Assay for Urokinase-type plasminogen activator receptor (uPAR) Biomarker Activity (AID 2283030); conditions: primary human endothelial cells (HUVEC); actives raise or lower the signal
Outline: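 uPAR level read by ELISA on HUVEC cultures (BioMAP 4H) 24 h post-dosing, analyzed for gain or loss relative to DMSO. Parallel SRB staining assessed overt cytotoxicity.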

[10] = read-out: Vascular endothelial growth factor receptor 2 (Homo sapiens) (UniProt P35968); experiment: BSK_4H_VEGFRII: BioMAP Diversity Plus: 4H Assay for Vascular endothelial growth factor receptor 2 (VEGFR2) Biomarker Activity (AID 2283031); conditions: primary human endothelial cells (HUVEC); actives raise or lower the signal;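 as to AC50: cell-surface VEGFR2 protein level quantified by ELISA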
Outline: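 Measured by ELISA after 24 h of compound treatment: VEGFR2 on primary human umbilical vein endothelial cells, fitted in both directions relative to DMSO. Parallel cultures received SRB staining (560 nm) for overt cytotoxicity.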

[11] = read-out: Human Leukocyte Antigen - DR isotype (HLADR), HLA-DRA (gene 3122); experiment: BSK_BE3C_HLADR: BioMAP Diversity Plus: BE3C Assay for Human Leukocyte Antigen - DR isotype (HLADR) Biomarker Activity (AID 2283032); conditions: primary human bronchial epithelial cells; actives raise or lower the signal
Outline: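 ELISA read-out of HLA-DR on human lung bronchial epithelial primary cells, measured 24 h post-dosing. Both increases and decreases were scored relative to DMSO vehicle.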

[12] = read-out: Vascular cell adhesion molecule 1 (VCAM1), VCAM1 (gene 7412); experiment: BSK_4H_VCAM1: BioMAP Diversity Plus: 4H Assay for Vascular cell adhesion molecule 1 (VCAM1) Biomarker Activity (AID 2283033); conditions: primary human endothelial cells (HUVEC); actives raise or lower the signal
Outline: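 ELISA read-out of VCAM-1 on human umbilical vein endothelium 24 hours after chemical dosing; gain or loss of signal was fitted relative to DMSO, with sulforhodamine B staining of parallel cultures flagging overt cytotoxicity.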

[13] = read-out: Interferon-gamma inducible Protein 10 (IP10), CXCL10 (gene 3627); experiment: BSK_BE3C_IP10: BioMAP Diversity Plus: BE3C Assay for Interferon-gamma inducible Protein 10 (IP10) Biomarker Activity (AID 2283034); conditions: primary human bronchial epithelial cells; actives raise or lower the signal
Outline: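 Chemical is dosed onto human lung bronchial epithelial primary cells, cultures are incubated 24 h, and IP-10 is then quantified by ELISA. Gain or loss of signal is fitted in both directions relative to DMSO.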

[14] = read-out: Monokine induced gamma interferon (MIG), CXCL9 (gene 4283); experiment: BSK_BE3C_MIG: BioMAP Diversity Plus: BE3C Assay for Monokine induced gamma interferon (MIG) Biomarker Activity (AID 2283035); conditions: primary human bronchial epithelial cells; actives raise or lower the signal;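 also: MIG protein measured by ELISA in BE3C cultures after 24 h of dosing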
Outline: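 ELISA read-out of MIG in human lung bronchial epithelial primary cultures, 24 h post-dosing. Bidirectional curve fit vs DMSO baseline.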

[15] = read-out: Transforming growth factor beta 1 (TGFb1), TGFB1 (gene 7040); experiment: BSK_BE3C_TGFb1: BioMAP Diversity Plus: BE3C Assay for Transforming growth factor beta 1 (TGFb1) Biomarker Activity (AID 2283036;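 also: TGF-b1 protein level measured by ELISA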); conditions: primary human bronchial epithelial cells; actives raise or lower the signal
Outline: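 Primary human lung bronchial epithelial cells; compound exposure 24 h; TGF-b1 by ELISA; bidirectional fit, DMSO baseline. Parallel SRB total-protein staining for cytotoxicity.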

[16] = read-out: Urokinase-type plasminogen activator receptor (uPAR), PLAUR (gene 5329); experiment: BSK_BE3C_uPAR: BioMAP Diversity Plus: BE3C Assay for Urokinase-type plasminogen activator receptor (uPAR) Biomarker Activity (AID 2283039); conditions: primary human bronchial epithelial cells; actives raise or lower the signal;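 also: uPAR protein level measured by ELISA on the cells; cells exposed to compound for one day before measurement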
Outline: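 Human bronchial epithelial primary cells; chemical exposure 24 h; uPAR by ELISA; bidirectional fit vs DMSO control.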

[17] = read-out: Interleukin-6 (IL6), IL6 (gene 3569); experiment: BSK_CASM3C_IL6: BioMAP Diversity Plus: CASM3C Assay for Interleukin-6 (IL6) Biomarker Activity for (AID 2283040); conditions: primary human coronary artery smooth muscle cells; actives raise or lower the signal
[18] = read-out: Tissue plasminogen activator (tPA), PLAT (gene 5327); experiment: BSK_BE3C_tPA: BioMAP Diversity Plus: BE3C Assay for Tissue plasminogen activator (tPA) Biomarker Activity (AID 2283041); conditions: primary human bronchial epithelial cells; actives raise or lower the signal;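 also: tPA level quantified by ELISA one day after compound addition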
Outline: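 Primary human lung bronchial epithelial cultures receive test chemical; after 24 h, tPA is quantified by ELISA, and gain or loss of signal is fitted bidirectionally relative to DMSO baseline.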

[19] = read-out: Interleukin-8 (IL8), CXCL8 (gene 3576); experiment: BSK_CASM3C_IL8: BioMAP Diversity Plus: CASM3C Assay for Interleukin-8 (IL8) Biomarker Activity (AID 2283042); conditions: primary human coronary artery smooth muscle cells; actives raise or lower the signal;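 also: IL-8 protein level quantified by ELISA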
[20] = read-out: Human Leukocyte Antigen - DR isotype (HLADR), HLA-DRA (gene 3122); experiment: BSK_CASM3C_HLADR: BioMAP Diversity Plus: CASM3C Assay for Human Leukocyte Antigen - DR isotype (HLADR) Biomarker Activity (AID 2283043); conditions: primary human coronary artery smooth muscle cells; actives raise or lower the signal;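 also: cell-surface HLA-DR protein level quantified by ELISA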

Measured: AC50

human Vitamin D Receptor (VDR), VDR (gene 7421), sequence (P11473 whole entry, looked up, the tested form may be a part): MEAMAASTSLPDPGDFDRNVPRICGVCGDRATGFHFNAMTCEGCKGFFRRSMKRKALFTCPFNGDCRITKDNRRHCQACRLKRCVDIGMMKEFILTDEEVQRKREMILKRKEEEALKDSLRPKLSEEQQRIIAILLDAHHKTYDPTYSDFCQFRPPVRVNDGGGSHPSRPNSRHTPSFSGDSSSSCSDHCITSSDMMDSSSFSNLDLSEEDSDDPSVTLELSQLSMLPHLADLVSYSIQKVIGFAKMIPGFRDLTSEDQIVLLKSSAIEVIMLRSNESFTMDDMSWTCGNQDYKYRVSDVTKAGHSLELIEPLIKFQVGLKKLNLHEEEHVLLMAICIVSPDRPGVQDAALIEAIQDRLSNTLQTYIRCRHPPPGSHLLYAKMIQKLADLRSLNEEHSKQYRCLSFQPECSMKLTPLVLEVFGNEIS

CCCCC(CC)COC(=O)c1ccccc1O (stereo not drawn)
active: [4] 19.9 µM | [5] 16.2 µM | [6] 18.2 µM | [10] 18.8 µM | [12] 14.9 µM
inactive: [1] | [2] | [3] | [7] | [8] | [9] | [11] | [13] | [14] | [15] | [16] | [17] | [18] | [19] | [20]

S=C(NC1CCCCC1)NC1CCCCC1
inactive: [1] | [2] | [3] | [4] | [5] | [6] | [7] | [8] | [9] | [10] | [11] | [12] | [13] | [14] | [15] | [16] | [17] | [18] | [19] | [20]

c1ccc2c(c1)ccc1ncccc12
inactive: [1] | [3] | [7] | [8] | [10] | [11] | [12] | [13] | [14] | [15] | [16] | [17] | [18] | [19] | [20]
active: [4] 38.9 µM | [5] 20 µM | [6] 20 µM | [9] 20 µM

COCc1c(C(C)C)nc(C(C)C)c(/C=C/[C@@H](O)C[C@@H](O)CC(=O)O)c1-c1ccc(F)cc1
active: [4] 0.00941 µM | [6] 0.0192 µM | [9] 0.456 µM | [19] 0.0375 µM
inactive: [1] | [2] | [3] | [8] | [10] | [11] | [12] | [13] | [14] | [15] | [16] | [17] | [18] | [20]

FC(F)(F)C(=NOCC1OCCO1)c1ccc(Cl)cc1
inactive: [2]

CC=CCO
inactive: [2]

CC(=O)c1ccc2c(c1)CCCC2
inactive: [2]

CCOc1ccc(N)c([N+](=O)[O-])c1
inactive: [2]

CCC(C)C=O (stereo not drawn)
inactive: [2]

CCO[Si](C)(OCC)OCC
inactive: [1] | [3] | [5] | [6] | [7] | [8] | [9] | [10] | [11] | [12] | [13] | [14] | [16] | [17] | [18] | [19] | [20]

O=C1CCC(=O)N1Cl
inactive: [2]

CCCCCCCOC(=O)CCC
inactive: [2]

CC(C)(C)C(=O)C=Cc1ccc(Cl)cc1
inactive: [2]

O=C1CCCC(=O)O1
inactive: [2]

O=S(=O)(O)CC(O)CCl (stereo not drawn)
inactive: [2]

CCCCC(CC)COCC1CO1 (stereo not drawn)
inactive: [1] | [3] | [5] | [6] | [7] | [8] | [9] | [10] | [11] | [12] | [13] | [14] | [16] | [17] | [18] | [19] | [20]

C=CC(C)(CCC=C(C)C)OC(=O)CC(C)C (stereo not drawn)
inactive: [2]

CCCCCCCCCCC=CC#N
inactive: [2]

Cc1cc(C)c(C)c(C)c1
inactive: [2]

O=C(O)CC(C(=O)O)C(CC(=O)O)C(=O)O (stereo not drawn)
inactive: [2]

CC(C)=CCC/C(C)=C\C#N
inactive: [2]

C(=CC=Nc1ccccc1)C=CNc1ccccc1
inactive: [2]

OC1OCCOC1O (stereo not drawn)
inactive: [2]

CCC(=O)Oc1ccc(/C(CC)=C(\CC)c2ccc(OC(=O)CC)cc2)cc1
inactive: [2]

CC1(C)S[C@@H]2[C@H](NC(=O)COc3ccccc3)C(=O)N2[C@H]1C(=O)O
inactive: [2]

OC1CCCC1
inactive: [2]

O=c1n(CCO)c(=O)n(CCO)c(=O)n1CCO
inactive: [2]

CC(C)(C)c1ccc(OC(=O)c2ccccc2O)cc1
inactive: [2]

Cc1cc(C)c(C)c(O)c1
inactive: [2]

CNC(=S)N(C)C
inactive: [2]

NCCCN1CCN(CCCN)CC1
inactive: [2]

O=c1cc(-c2ccccc2)oc2ccccc12
inactive: [2]

Cc1ccc2c(c1)C(=O)c1ccccc1C2=O
inactive: [2]

CC=CC(F)(F)C(F)(F)C(F)(F)F
inactive: [2]

O=C(c1ccccc1)c1ccc(O)c(O)c1O
inactive: [2]

CCC(Cc1ccccc1)(C(=O)c1ccc(N2CCOCC2)cc1)N(C)C (stereo not drawn)
inactive: [2]

Nc1nc2ccccc2[nH]1
inactive: [2]

Nc1ccc2cc3ccccc3cc2c1
inactive: [2]
